# LDHA block: qHTS assay for inhibitors of human lactate dehydrogenase; AID 1347041, 2019; L-lactate dehydrogenase A chain (Homo sapiens), P00338; activity change, % (values are at about 110 or 230 µM); 480,000 tested, 0.15% active; purified LDHA, NADH/diaphorase-resazurin fluorescence; hits give low values; in the data active = activity change below about -30%; inconclusive = mostly about -25% to -30%;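 also: plate controls were DMSO wells for no effect and wells without enzyme for full effect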
#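 LDH5 2 nM; NADH 0.06 mM, pyruvate 0.2 mM; 200 mM Tris pH 7.4, EDTA, Tween-20; 5 min RT. Detection: diaphorase 0.133 mg/mL + resazurin 37 µM, fluorescence ex540/em590 at 0 and 20 min; normalized to enzyme-free and DMSO wells.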
# Nrf2 inh: Nrf2 qHTS screen for inhibitors; A549 ARE-Fluc reporter, luciferase luminescence, 18-24 h; Potency, µM (series often up to 46 µM), inactives show at the highest dose activity change, negative = inhibition, most hits filed as inhibitors; 360,000 tested, 2.1% active; AID 504444, 2011; also: potency is read from the fitted curve at half-maximal effect; % is scaled to controls: 0 for no effect and ±100 for the full control effect; nearly all actives have a fitted effect of over 60% in size
#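 Nrf2 activity is the BugLite luminescence, read 15 min after reagent at room temperature, following CellTiter-Fluor cytotoxicity readout (30 min, 37C). Compound titrations were applied for 18-24 h to 5000 A549 ARE_Fluc cells/well in 5% FBS OPTI-MEM.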
# ALOX12 inh: Primary qHTS assay for inhibitors of human arachidonate 12S-lipoxygenase (ALOX12): Round 2; Polyunsaturated fatty acid lipoxygenase ALOX12 (Homo sapiens), P18054; purified 12hLO, xylenol orange hydroperoxide absorbance; Potency, µM (doses to about 108 µM), without a hit: at the highest dose activity change, negative = inhibition, actives largely listed as inhibitors; 580,000 tested, 1.1% active; also: potency is read from the fitted curve at half-maximal effect; % is scaled to controls: 0 for no effect and ±100 for the full control effect
#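 Purified human 12hLO at 150 nM in 25 mM Hepes, 0.01% Triton X-100, pH 7.0, preincubated 15 min at room temperature with compound. Reaction started with 40 uM arachidonic acid, 30 min at room temperature. Hydroperoxide measured by Fe-xylenol orange, 573/405 nm absorbance ratio.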
# A549 tox: Nrf2 qHTS screen for inhibitors: counterscreen for cytotoxicity. A549 ARE-Fluc cells, CellTiter-Fluor viability, 18-24 h. Potency, µM (doses to about 46 µM), for the others: top-dose activity change, negative = cytotoxicity, most hits filed as inhibitors. 390,000 tested, 0.16% active; also: potency is read from the fitted curve at half-maximal effect; % is scaled to controls: 0 for no effect and ±100 for the full control effect
#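 Cytotoxicity counterscreen: CellTiter-Fluor fluorescence was measured in A549 ARE_Fluc cells after 18-24 h of compound exposure in a concentration series. The subsequent BugLite luminescent read reports ARE-luciferase activity.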
# IDH1 R132H inh: qHTS for Inhibitors of mutant isocitrate dehydrogenase 1 (IDH1): qHTS | Isocitrate dehydrogenase [NADP] cytoplasmic (Homo sapiens), O75874 | IDH1-R132H enzyme, NADPH consumption, diaphorase/resazurin fluorescence | Potency, µM (series often up to 76.6 µM), for inactives: top-dose activity change, negative = inhibition, most hits filed as inhibitors | 390,000 tested, 0.093% active; also: potency is read from the fitted curve at half-maximal effect; % is scaled to controls: 0 for no effect and ±100 for the full control effect; nearly all actives have a fitted effect of over 65% in size
# Target sequence (O75874 whole entry R132H, stated change not applied): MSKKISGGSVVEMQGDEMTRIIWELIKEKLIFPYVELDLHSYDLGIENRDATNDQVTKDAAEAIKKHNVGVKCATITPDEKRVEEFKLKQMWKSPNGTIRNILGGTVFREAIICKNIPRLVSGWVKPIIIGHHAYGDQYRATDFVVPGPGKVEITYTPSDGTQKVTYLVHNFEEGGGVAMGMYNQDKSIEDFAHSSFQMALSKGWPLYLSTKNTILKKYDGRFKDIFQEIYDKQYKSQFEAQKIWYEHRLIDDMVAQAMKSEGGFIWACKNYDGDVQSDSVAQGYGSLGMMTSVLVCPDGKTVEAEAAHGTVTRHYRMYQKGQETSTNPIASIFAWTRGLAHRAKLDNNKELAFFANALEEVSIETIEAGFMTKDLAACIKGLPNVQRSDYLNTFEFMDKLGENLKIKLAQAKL
#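 IDH1-R132H (0.5 ug/mL) preincubated 30 min with compound, then NADPH (0.016 mM) and alpha-KG (2 mM) added; 80 min at RT, pH 7.5. Remaining NADPH coupled via diaphorase/resazurin to fluorescence (540/590 nm); concentration-response curves normalized to no-enzyme control.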
# Nrf2 activator: qHTS of Nrf2 Activators | AREc32 ARE-luciferase reporter (MCF7-derived line), luminescence, 24 h | Potency, µM (top dose mostly 46.1 µM), for inactives: at the highest dose activation, most hits filed as activators | 410,000 tested, 0.31% active; also: potency is read from the fitted curve at half-maximal effect; % of control where 0% means no effect; nearly all actives have a fitted effect of over 65% in size
#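 AREc32 cells carrying an ARE-driven firefly luciferase, 1000 cells/well in OPTI-MEM with 5% FBS, dosed after overnight attachment and incubated 24 hr at 37 deg C. Steady-Glo luminescence read after 30 min at RT.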
# Active calls of the source: *; ? = inconclusive; / = no result given; [ ] = remark or other dose. This is a sample that favours compounds with a hit; in the whole collection about 2.7% have one here. Unless noted, calls follow the shape of the dose curve; as a rule, active = well fitted curve in the direction sought with a large enough effect; inconclusive = small, poorly fitted or top-dose-only effect, or another doubt; inactive = no such curve, though single readings can be large; an effect the other way counts as inactive or inconclusive.
SMILES,LDHA block,Nrf2 inh,ALOX12 inh,A549 tox,IDH1 R132H inh,Nrf2 activator
COc1ccc(C)cc1CN1CCN(C(=O)Nc2ccc(F)cc2)CC1,-17,/,-30%,/,/,/
CN1/C(=C/C=C(C#N)C#N)C(C)(C)c2ccccc21,-4,0%,6%,-1%,3%,0%
CN(C(=O)c1ccc(Br)cc1)C1CCCCC1,-1,/,-18%,/,/,/
COc1ccc(OC)c(NC(=O)C(C)OC(=O)c2cc3ccccc3[nH]2)c1 (centres undefined),-7,18µM*,-3%,2%,-7%,6%
CCN1/C(=C/C=C/c2oc3ccc(-c4ccccc4)cc3[n+]2CC)Oc2ccc(-c3ccccc3)cc21,-2,5.8µM*,?,15µM*,0%,-2%
COc1cc(F)cc(-c2ccc(COc3ccc4c(cnn4CCC(=O)O)c3)cc2)c1,/,/,28µM*,/,/,/
C=CCn1c(NS(=O)(=O)c2ccccc2)c(S(=O)(=O)c2ccc(C)cc2)c2nc3ccccc3nc21,25,?,1%,-13%,-1%,0%
CCOCCOC(=O)c1[nH]c2c(c1C)C(=O)CC(c1ccc(OC)c(OC)c1)C2 (centres undefined),-8,21µM*,-3%,-1%,3%,2%
Cc1oc(-c2ccccc2)nc1CC(=O)Nc1ccc(Cl)cc1Cl,7,/,7.9µM*,/,/,/
CCc1c(C(=O)c2ccc[nH]2)oc2ccc(Cl)cc12,0,/,?,/,/,/
Cc1ccc(-c2ccc(C=C(C#N)C#N)n2C)cc1,4,/,5%,/,/,/
O=C(NCc1cccc(Cl)c1)c1ccc(-n2cncn2)c2ccoc12,-9,/,-15%,/,/,3%
COc1ccc(NC(=O)Cn2nnc(-c3ccccc3NC(=O)c3cccs3)n2)cc1,-6,18µM*,11%,-14%,-5%,-1%
Cc1ccc(C(=O)NNC(=S)NC(=O)c2ccc(Cl)cc2)cc1,2,16µM*,?,?,-7%,-1%
CN(Cc1ccc(-c2ccc(Cl)cc2)o1)C(=O)CSc1nnc(C2CC2)n1Cc1ccco1,1,/,16µM*,/,/,/
CCCCN(CCCC)Cc1cc(=O)oc2cc(C)c(O)cc12,9,/,40µM*,/,/,/
O=C(Nc1cccnc1)C12CC3CC(CC(C3)C1)C2,-6,?,0%,-4%,-5%,-1%
O=C(C1CCCN(Cc2ccccc2)C1)N1CCCCC1 (centres undefined),-13,25%,?,2%,9%,-1%
Cc1cc2nc(CSc3nc4ccc(NC(=O)c5ccccc5)cc4s3)cc(=O)n2o1,3,/,41%,/,/,/
Cc1cccc(NC(=O)CN2CCN(C(=O)CN3C(=O)NC4(CC(C)CC(C)(C)C4)C3=O)CC2)c1C (centres undefined),-1,16µM*,20%,-11%,3%,0%
COc1ccc(-c2[nH]nc3c2C(c2cccc(OC)c2)CC(=O)O3)cc1 (centres undefined),3,/,?,/,/,/
CC(=O)c1c[nH]c(C(=O)NC(c2cccc(F)c2)c2nccn2C)c1 (centres undefined),-3,/,22µM*,/,/,/
Cc1cc(C)n2nc(SCc3cccc(S(=O)(=O)N(C)C)c3)nc2n1,-4,-26%,?,-5%,2%,?
C/C=C(\C)C(=O)OC1Cc2c(ccc3ccc(=O)oc23)OC1(C)C (centres undefined),7,/,-5%,/,/,/

# Screening data: PubChem BioAssay, National Center for Advancing Translational Sciences (NCATS)
